The text below walks through data of PubChem BioAssay AID489025 (Southern Research Specialized Biocontainment Screening …, 2010).

The whole screen tested about 2,300 compounds, of which about 790 (34%) were called active. How the calls were made is not given here. The list shows a part of the results. Entries that show only a call come without a potency. Potency and affinity values are given separately.

This test is described as follows: THP-1 cell cytotoxicity, dose response, cytotoxicity control for non-replicating M. tuberculosis project (AID 489025). To be noted: THP-1 cell viability; series mostly up to 40 µM.
Regarding `Cc1ccc(C(=O)Nc2nnc(-c3ccncc3)o2)cc1`, the compound was called inactive. In the case of `O=C(COc1ccccc1)Nc1nnc(-c2ccc(Cl)cc2)o1` it was “inactive”; in that of `O=C(Nc1nnc(-c2ccc(Cl)cc2)o1)c1cccc(N2C(=O)CCC2=O)c1`, “inactive”. Regarding `O=C(COC(=O)CC12CC3CC(CC(C3)C1)C2)Nc1cccnc1Cl`, the outcome was inactive. In the case of `CCc1ccc(N=CC2=C(O)CC(c3ccco3)CC2=O)cc1` (stereo not drawn) it was “inactive”.

Regarding `C(=C\c1ccccc1)/CSc1nc2ncccc2[nH]1`, the result was inactive. In the case of `CCOC(=O)C1CCCN(Cc2ccc(OCc3ccccc3)cc2)C1` (stereo not drawn) it was “inactive”; in that of `CCOC(=O)c1ccc(COC(=O)c2ccc(-c3nnc(-c4ccccc4)o3)cc2)o1`, “inactive”; in that of `CCC(=O)c1ccc(OCc2ccc(C(=O)OC)cc2)cc1`, “inactive”. Next, `CCOC(=O)C1CCN(Cc2ccc(-c3ccccc3)cc2)CC1`: “inactive”; `COc1ccccc1N=Cc1nc(-c2ccccc2)oc1OC(C)=O`: “inactive”.

Consider `Brc1ccc(OCCCCN2CCCCC2)cc1`, for which the compound was called inactive. In the case of `CN(CCOCCOc1ccc(F)cc1)Cc1ccccc1` it was “inactive”; in that of `Cc1ccc(NC(=O)ON=C2CCCC2)cc1`, “inactive”; in that of `O=C(COc1ccc(Cl)cc1)Nc1ccc2[nH]ncc2c1`, “inactive”. Next, `Cc1ccc(NC(=O)COc2ccccc2)cc1Cl`: “inactive”; `CCOc1ccccc1OC(=O)c1cc2ccccc2oc1=O`: “inactive”; `Cc1ccc(C(=O)NCCOc2cccc(C)c2)cc1`: “inactive”. Next, `Cc1cccc(OCCCCc2c(C)n[nH]c2C)c1`: “inactive”.

`CCCCOC(=O)c1ccc(OC(=O)c2cccnc2)cc1`: the call was inactive. In the case of `COc1ccc(OC(=O)c2cc3cc(Cl)ccc3oc2=O)cc1` it was “inactive”; in that of `COc1ccc(Cl)cc1N=Cc1c(O)c2ccccc2oc1=O`, “inactive”.

With `Cc1ccc(NC(=O)CO/N=C/c2ccc(N(C)C)cc2)cc1`, the outcome was inactive. For `COc1ccc(CC(=O)OCC(=O)Nc2ccc(Br)cc2)cc1`, the result was inactive. In the case of `O=C(COC(=O)c1ccc([N+](=O)[O-])s1)Nc1ccc(Cl)cn1` it was “inactive”.

For `Cc1ccccc1C(=O)Nc1nnc(-c2ccco2)o1`, the result was inactive. Next, `O=C(Nc1nnc(-c2ccco2)o1)c1cccc2ccccc12`: “inactive”; `Cc1ccc(CCC(=O)Nc2ccccc2F)s1`: “inactive”; `O=C(Nc1ccccc1F)c1ccc(Br)o1`: “inactive”.

As to `O=C(Nc1nnc(-c2ccc(Br)cc2)o1)c1ccco1`, the compound was called inactive. In the case of `Cc1cccc(NC(=O)COc2ccc(Br)cc2)n1` it was “inactive”; in that of `O=C(Nc1nnc(-c2ccc(Br)cc2)o1)C1=COCCO1`, “inactive”. Next, `Fc1ccc(COc2ccc(-c3nnco3)cc2)cc1`: “inactive”. For the compound `Cc1ccc(C(=O)OCC(=O)N2CCCCCC2)c(O)c1`, the compound was called inactive. Next, `COc1ccc(-c2nc3ccc(C)cc3c(=O)o2)cc1OC`: “inactive”.

Turning to `CC1(C)CC(=O)C(C2NCCc3ccccc32)=C(O)C1` (stereo not drawn), the compound was called inactive. Next, `C/C(CC(=O)Nc1ccc(C)c(Cl)c1)=N\NC(=O)c1ccco1`: “inactive”; `CCOC(=O)c1cc(COc2cc(Cl)cc(Cl)c2)on1`: “inactive”. Next, `Cc1nc2ccc(NC(=O)c3ccc([N+](=O)[O-])cc3[N+](=O)[O-])cc2s1`: “inactive”; `CCOc1ccc(NC(=O)CCC(=O)N/N=C/c2ccc([N+](=O)[O-])s2)cc1`: “inactive”.

`COc1cccc2cc(C(=O)NCc3ccc(F)cc3)c(=N)oc12`: the call was inactive.

`CC1Cc2cc(/C=C3/SC(=S)NC3=O)ccc2O1` (stereo not drawn): the call was inactive. In the case of `CC(C)(O)C#Cc1ccc(C(=O)Nc2ccc3c(c2)OCO3)s1` it was “inactive”; in that of `CC(C)n1c(=S)[nH]c2ccccc2c1=O`, “inactive”; in that of `O=C(Nc1ccccc1)c1ccc(Br)o1`, “inactive”.

For `CCC(C)(C)NC(=O)c1ccc(Br)o1`, the call was inactive. In the case of `O=C(O)c1ccccc1C(=O)NNc1ccc(Cl)cc1` it was “inactive”; in that of `O=C(O)c1ccccc1C(=O)NNc1ccc(F)cc1`, “inactive”; in that of `CCOC(=O)COc1ccc(C(=O)NC2CCCCC2)cc1`, “inactive”. Regarding `O=C(NNc1ccc([N+](=O)[O-])cc1)c1ccccc1Cl`, the outcome was inactive. In the case of `COc1ccc(C(=O)NN/C(C)=C/C(=O)c2ccccc2)cc1` it was “inactive”; in that of `O=C(COC(=O)C1CCCCC1)Nc1ccccc1OC(F)F`, “inactive”; in that of `NC(=O)/C(=N\OC(=O)c1ccco1)c1nc(-c2ccc(Br)cc2)cs1`, “inactive”. Turning to `O=C(OCc1cccc(F)c1)c1ccc2c(=O)n3c(nc2c1)CCC3`, the result was inactive. `Cc1ccc(/C=C2/C(=O)NC(=O)N(CCc3ccc(F)cc3)C2=O)s1`: the compound was classed as inactive. In the case of `Cc1ccc(NC(=O)CN(C)C2CCCCC2)cc1Br` it was “inactive”; in that of `O=C(OCCCCN1C(=O)c2ccccc2C1=O)c1ccc(Br)o1`, “inactive”. In the case of `Nn1c(SCCOc2ccc(Cl)cc2)nnc1-c1cccnc1` it was “inactive”; in that of `Cc1ccc(CC(=O)Nc2ccc(Cl)cn2)cc1`, “inactive”.

As to `O=C(Nc1nc2ccccc2n1CCN1CCCC1)c1ccc(Cl)cc1`, the compound was classed as inactive.

In the case of `Cn1[nH]c(-c2ccccc2)c(/C=N/O)c1=O`, the compound was called inactive.

On to `Clc1ccc(Cc2nnc(-c3cccs3)o2)cc1`, for which the compound was classed as inactive. On to `c1cncc(-c2noc(CC3CCCCC3)n2)c1`, for which the compound was classed as inactive. As to `CCOC(=O)C(=NCCOC)NNc1cc(Cl)ccc1Cl`, the result was inactive.

In the case of `CCOc1cccc2cc(C(=O)NCc3ccccc3)c(=N)oc12`, the compound was called inactive. Next, `CCc1c(C)c2ccc(OCC(=O)OC)cc2oc1=O`: “inactive”; `Cc1cccc2nc(-c3cccnc3)c(NCCC(C)C)n12`: “inactive”. In the case of `CSc1nn(-c2ccc(C(=O)OCC(=O)NC(=O)NC(C)C)cc2)c(=S)s1` it was “inactive”.

Regarding `CC(=O)Oc1c(-c2ccco2)oc2ccccc2c1=O`, the compound was called inactive. Next, `O=[N+]([O-])c1ccc2nc(SCc3cn4cc(Cl)ccc4n3)[nH]c2c1`: “inactive”; `N/C(=N\OC(=O)c1cccc(Br)c1)c1ccc([N+](=O)[O-])cc1`: “inactive”; `O=c1c2c([N+](=O)[O-])cc([N+](=O)[O-])cc2sn1-c1ccc(Br)cc1`: “inactive”. Next, `Cc1nc2ccc(Cl)cc2nc(C)/c1=N\O`: “inactive”; `O=c1c2cc(Cl)ccc2nc(-c2ccccc2Cl)n1O`: “inactive”. Next, `O=C(Oc1cccc([N+](=O)[O-])c1)c1ccc2c(=O)n3c(nc2c1)CCC3`: “inactive”; `CCOC(=O)COn1c(-c2cccc(Cl)c2)nc2ccc([N+](=O)[O-])cc21`: “inactive”.

Turning to `CC(=O)c1cc2c(ccc3ccccc32)oc1=O`, the compound was classed as inactive. Next, `CCOc1ncccc1C(=O)OCC(=O)N1CCc2ccccc21`: “inactive”.
